Here are results for 25 targets from the supplement of paper PMC10849652.

Of roughly 7,900 targets only a part is listed; those with a hit were picked by preference. About 0.6% of all pairs of compound and target were hits. A number with no mark means an inactive call.

UniProt Q01628, sequence (Q01628 whole entry, looked up): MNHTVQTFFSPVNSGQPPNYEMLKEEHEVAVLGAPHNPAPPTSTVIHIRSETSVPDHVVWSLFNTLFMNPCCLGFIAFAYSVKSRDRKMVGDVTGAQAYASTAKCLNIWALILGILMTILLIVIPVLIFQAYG
UniProt Q04446, sequence (Q04446 whole entry, looked up): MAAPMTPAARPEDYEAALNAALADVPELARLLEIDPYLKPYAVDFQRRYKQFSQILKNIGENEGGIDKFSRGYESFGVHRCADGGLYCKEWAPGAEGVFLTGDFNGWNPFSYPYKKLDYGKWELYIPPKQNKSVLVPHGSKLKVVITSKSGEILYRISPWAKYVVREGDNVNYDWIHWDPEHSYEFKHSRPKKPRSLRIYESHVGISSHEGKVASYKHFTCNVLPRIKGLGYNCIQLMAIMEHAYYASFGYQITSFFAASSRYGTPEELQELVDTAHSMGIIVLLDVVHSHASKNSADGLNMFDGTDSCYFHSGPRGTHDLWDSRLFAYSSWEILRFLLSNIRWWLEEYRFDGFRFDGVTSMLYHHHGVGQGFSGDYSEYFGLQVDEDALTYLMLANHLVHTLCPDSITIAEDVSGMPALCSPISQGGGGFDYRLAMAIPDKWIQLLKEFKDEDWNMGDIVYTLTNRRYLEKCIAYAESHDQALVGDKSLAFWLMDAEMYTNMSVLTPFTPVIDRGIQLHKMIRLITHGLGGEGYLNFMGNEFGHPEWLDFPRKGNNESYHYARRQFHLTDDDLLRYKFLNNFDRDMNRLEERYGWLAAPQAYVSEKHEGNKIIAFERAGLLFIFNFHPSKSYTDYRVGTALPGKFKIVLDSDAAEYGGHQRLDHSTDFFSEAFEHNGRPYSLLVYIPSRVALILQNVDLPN
UniProt Q9UJY4, sequence (Q9UJY4 whole entry, looked up): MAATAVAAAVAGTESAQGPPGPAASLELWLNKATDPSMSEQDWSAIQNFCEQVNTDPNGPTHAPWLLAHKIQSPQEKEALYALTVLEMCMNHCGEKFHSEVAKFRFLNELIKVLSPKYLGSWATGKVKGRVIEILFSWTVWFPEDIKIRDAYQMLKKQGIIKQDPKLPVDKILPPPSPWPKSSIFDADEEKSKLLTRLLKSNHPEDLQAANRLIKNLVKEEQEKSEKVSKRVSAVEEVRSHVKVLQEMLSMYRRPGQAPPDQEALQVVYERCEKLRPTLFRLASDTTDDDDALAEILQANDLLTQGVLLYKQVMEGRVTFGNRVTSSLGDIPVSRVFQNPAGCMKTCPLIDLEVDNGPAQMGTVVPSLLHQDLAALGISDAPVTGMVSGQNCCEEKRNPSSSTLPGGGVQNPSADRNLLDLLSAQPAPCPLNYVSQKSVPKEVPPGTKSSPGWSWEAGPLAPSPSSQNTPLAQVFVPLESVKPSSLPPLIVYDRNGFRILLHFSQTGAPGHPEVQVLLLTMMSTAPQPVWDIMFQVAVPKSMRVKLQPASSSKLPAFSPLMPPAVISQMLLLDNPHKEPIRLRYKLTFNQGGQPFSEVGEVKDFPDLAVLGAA
UniProt Q14687, sequence (Q14687 whole entry, looked up): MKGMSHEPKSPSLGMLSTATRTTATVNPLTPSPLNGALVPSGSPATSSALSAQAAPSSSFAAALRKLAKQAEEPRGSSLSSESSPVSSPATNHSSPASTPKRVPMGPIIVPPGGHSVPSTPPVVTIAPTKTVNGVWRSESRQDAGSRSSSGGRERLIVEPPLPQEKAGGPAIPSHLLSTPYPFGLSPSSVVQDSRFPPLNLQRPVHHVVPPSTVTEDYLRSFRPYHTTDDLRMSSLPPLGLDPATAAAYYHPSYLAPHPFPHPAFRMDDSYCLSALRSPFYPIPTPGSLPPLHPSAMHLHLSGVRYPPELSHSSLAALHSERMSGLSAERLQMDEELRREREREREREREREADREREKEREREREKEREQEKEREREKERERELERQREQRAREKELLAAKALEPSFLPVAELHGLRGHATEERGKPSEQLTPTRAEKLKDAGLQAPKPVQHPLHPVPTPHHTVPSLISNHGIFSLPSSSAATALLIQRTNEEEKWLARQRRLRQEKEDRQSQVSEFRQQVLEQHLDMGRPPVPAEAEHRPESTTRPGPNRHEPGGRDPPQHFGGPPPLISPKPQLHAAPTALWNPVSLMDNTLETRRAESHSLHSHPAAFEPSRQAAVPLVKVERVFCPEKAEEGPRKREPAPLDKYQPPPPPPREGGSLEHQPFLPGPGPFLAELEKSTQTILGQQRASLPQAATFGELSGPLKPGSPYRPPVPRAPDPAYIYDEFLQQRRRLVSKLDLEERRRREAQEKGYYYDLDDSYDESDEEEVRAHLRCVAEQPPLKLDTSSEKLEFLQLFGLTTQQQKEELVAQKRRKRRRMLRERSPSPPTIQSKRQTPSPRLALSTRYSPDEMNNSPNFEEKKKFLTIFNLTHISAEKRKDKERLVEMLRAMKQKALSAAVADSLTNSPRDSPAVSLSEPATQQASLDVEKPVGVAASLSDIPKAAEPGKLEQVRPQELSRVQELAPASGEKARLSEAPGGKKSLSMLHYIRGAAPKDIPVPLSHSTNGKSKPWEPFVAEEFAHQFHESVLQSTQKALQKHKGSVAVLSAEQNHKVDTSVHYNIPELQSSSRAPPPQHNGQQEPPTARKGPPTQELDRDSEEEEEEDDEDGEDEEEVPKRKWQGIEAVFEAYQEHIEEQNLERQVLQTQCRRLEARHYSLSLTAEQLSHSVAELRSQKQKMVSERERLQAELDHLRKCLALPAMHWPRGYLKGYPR
UniProt Q969S8, sequence (Q969S8 whole entry, looked up): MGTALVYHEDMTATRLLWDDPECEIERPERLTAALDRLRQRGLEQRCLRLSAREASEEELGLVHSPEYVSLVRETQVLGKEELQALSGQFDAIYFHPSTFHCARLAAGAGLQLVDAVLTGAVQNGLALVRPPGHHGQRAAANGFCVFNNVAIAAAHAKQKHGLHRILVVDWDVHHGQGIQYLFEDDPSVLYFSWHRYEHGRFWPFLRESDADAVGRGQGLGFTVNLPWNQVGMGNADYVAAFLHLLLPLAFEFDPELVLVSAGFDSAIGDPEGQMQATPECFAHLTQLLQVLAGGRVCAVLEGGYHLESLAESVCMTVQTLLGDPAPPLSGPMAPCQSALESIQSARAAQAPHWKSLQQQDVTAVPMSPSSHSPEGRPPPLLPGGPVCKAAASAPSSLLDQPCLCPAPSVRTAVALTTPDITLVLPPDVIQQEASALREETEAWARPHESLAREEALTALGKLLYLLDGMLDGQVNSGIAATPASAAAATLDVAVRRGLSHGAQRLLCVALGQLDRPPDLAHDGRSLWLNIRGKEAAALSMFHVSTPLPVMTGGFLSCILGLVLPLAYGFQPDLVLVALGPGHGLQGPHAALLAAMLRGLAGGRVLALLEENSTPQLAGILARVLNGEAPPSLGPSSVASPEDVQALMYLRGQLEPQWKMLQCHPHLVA
UniProt I6L899, sequence (I6L899 whole entry, looked up): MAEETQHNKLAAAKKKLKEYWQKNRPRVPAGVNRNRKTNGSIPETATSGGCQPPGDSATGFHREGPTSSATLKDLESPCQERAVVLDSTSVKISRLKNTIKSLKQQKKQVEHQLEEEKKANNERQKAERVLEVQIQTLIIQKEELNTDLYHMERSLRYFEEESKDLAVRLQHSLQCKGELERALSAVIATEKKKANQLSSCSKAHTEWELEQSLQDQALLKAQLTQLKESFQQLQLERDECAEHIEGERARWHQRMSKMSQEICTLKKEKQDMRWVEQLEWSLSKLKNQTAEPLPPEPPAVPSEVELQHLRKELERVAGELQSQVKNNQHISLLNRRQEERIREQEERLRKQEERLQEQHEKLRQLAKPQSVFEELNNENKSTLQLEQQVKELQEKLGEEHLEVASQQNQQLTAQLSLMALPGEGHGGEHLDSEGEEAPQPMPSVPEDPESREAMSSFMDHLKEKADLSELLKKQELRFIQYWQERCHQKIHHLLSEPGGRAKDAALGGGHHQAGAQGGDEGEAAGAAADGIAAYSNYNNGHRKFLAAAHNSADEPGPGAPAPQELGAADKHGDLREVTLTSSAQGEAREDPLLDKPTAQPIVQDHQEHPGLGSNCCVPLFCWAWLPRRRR
UniProt P30711, sequence (P30711 whole entry, looked up): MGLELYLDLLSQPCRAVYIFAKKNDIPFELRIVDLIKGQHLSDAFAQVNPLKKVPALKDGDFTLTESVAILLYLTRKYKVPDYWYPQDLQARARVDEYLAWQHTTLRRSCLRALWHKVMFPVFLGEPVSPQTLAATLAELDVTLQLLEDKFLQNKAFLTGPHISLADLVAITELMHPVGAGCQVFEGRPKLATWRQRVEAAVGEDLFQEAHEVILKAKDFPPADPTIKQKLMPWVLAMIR
UniProt P21695, sequence (P21695 whole entry, looked up): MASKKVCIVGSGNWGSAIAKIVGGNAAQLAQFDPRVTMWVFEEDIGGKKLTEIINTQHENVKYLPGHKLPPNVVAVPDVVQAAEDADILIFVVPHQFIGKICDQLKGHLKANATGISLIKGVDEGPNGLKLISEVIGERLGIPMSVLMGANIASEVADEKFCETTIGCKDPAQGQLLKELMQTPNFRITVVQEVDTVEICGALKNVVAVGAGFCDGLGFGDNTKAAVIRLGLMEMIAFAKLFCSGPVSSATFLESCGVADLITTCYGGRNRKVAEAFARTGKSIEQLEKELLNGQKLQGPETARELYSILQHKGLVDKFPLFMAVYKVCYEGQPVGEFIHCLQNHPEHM
UniProt Q9H6D7, sequence (Q9H6D7 whole entry, looked up): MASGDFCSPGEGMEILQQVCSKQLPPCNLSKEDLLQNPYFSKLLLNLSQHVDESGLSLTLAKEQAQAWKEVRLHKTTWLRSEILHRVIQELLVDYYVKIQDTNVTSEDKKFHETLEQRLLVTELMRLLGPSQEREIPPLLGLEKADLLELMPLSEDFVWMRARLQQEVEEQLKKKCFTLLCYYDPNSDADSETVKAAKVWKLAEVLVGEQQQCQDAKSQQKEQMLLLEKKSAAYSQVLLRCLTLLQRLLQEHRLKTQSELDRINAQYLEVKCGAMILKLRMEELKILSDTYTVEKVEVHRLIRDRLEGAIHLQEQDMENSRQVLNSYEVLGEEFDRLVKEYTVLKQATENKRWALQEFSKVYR

Compound in this experiment: C[C@H](C1=CC=C(C=C1)C(=O)NC2=C3C=CNC3=NC=C2)N
The experiment in a line: log2 fold change, soluble protein after heating vs DMSO (PISA); higher = thermal stabilisation; K562 cells, 10 uM, 30 min; active = over 0.2 and 3.5 SD of the protein, either way, in both replicates (recomputed). The gist of the method: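 K562 cells at 2×10^6 cells/mL were given 10 μM compound for 30 min. Aliquots then went through 3 min of heating across 48°C-58°C, were pooled, and were extracted in PBS with 0.5% NP-40 at 4°C, and the supernatant after 21,000xg for 90 min was quantified by TMTpro 16plex LC-MS/MS with channel sums equalised. Thermal stability relative to control samples, from duplicates, is given as log2 fold change.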
Regarding GBE1 (UniProt Q04446), the log2 fold change is 0.193.

Take GOLGA8R (UniProt I6L899): the log2 fold change was -0.059.

On to HS1BP3 (UniProt Q53T59), for which the log2 fold change was 0.143.

Turning to HSPA8 (UniProt E9PN89), the log2 fold change was 0.377.

On to GREB1 (UniProt Q4ZG55), for which the log2 fold change was 0.12.

On to IFITM3 (UniProt Q01628), for which the log2 fold change is -0.085.

In the case of FCHO1 (UniProt O14526), the log2 fold change is 0.161.

H3-3A (UniProt P84243): the log2 fold change was 0.038.

Consider GNL3 (UniProt Q9BVP2), for which the log2 fold change was 0.065.

In the case of GBA2 (UniProt Q9HCG7), the log2 fold change is 0.004.

Consider FHOD1 (UniProt Q9Y613), for which the log2 fold change is 0.58 (active).

FBXO9 (UniProt Q9UK97): the log2 fold change was -0.046.

On to FMR1 (UniProt Q06787), for which the log2 fold change was 0.199.

Consider HAUS4 (UniProt Q9H6D7), for which the log2 fold change is 0.139.

On to IDH3A isoform 2 (UniProt P50213), for which the log2 fold change is -0.016.

For the target GPD1 (UniProt P21695), the log2 fold change is -0.482.

For GDE1 (UniProt Q9NZC3), the log2 fold change was -0.087.

Consider GSTT1 (UniProt P30711), for which the log2 fold change is 0.002.

Take GID4 (UniProt Q8IVV7): the log2 fold change is -0.006.

As for HNRNPUL1 (UniProt M0R247), the log2 fold change is 0.722.

As to IFNGR1 (UniProt P15260), the log2 fold change was 0.068.

Consider HDAC10 (UniProt Q969S8), for which the log2 fold change is -0.045.

For the target FAT2 (UniProt Q9NYQ8), the log2 fold change is 0.306.

As to GGA2 (UniProt Q9UJY4), the log2 fold change was 0.036.

As for GSE1 (UniProt Q14687), the log2 fold change was 0.008.
